Among the data in the OligoGym collection are sensor-assay potency score (higher = more potent) values, retold here.
Also: reference of the scale not given here.

One assay addresses TM4SF4. The assay can be described thus: pooled miR-30 sensor sort-seq; sequence = guide strand. Conditions: shRNA.
In turn, TCGTGGAGGTGAACATCGCAAA displayed a sensor-assay potency score (higher = more potent) of -1.55. The sequence TTTGAAAATAACAAAATTCTAA displayed a sensor-assay potency score (higher = more potent) of -0.879. On the same count and under the same terms, the value for TTGACCACCTGGATGGCGCAGA was -0.376; that for AAGATCATCAAGACACCGCTTC was 0.685; that for AACATCGCAAATCGCTTCCCAC was -1.03. For TAAACGAGTATCCAGCTCCCAA, the sensor-assay potency score (higher = more potent) is -1.07. On the same count and under the same terms, for TTGTCATCTATCACTTTTCCTC the value was -0.799; for TTTTCTAAGCTTTATCAGCTAG, -0.744; for TTGTTGATTGAAATGGCTGAGA, -0.818. In turn, ATTGAGATAATCCCCGTCGTGG registered a sensor-assay potency score (higher = more potent) of -0.0711.

A further assay deals with TM7SF2. Described as above. Conditions: shRNA.
Consider TTCATGTAGAGAAAGAGGCTGA, for which the sensor-assay potency score (higher = more potent) amounted to 0.647. TCATGTGTGATATCCATGGTGG: the sensor-assay potency score (higher = more potent) is -0.309. On the same count and under the same terms, for AGATGTAGTAACCAGTAGCATT the value was -2.06. As to TTGATGAGGCAGATGACAGAGG, the sensor-assay potency score (higher = more potent) was -0.497. In turn, TTTGAAGTCGAAGAAACAGATA gave a sensor-assay potency score (higher = more potent) of -1.28. In the case of TATTTGAAGTCGAAGAAACAGA, the sensor-assay potency score (higher = more potent) was -0.986.

For the sequence TTGTCCTTCAATTCCTGCCCCT, the sensor-assay potency score (higher = more potent) is -0.137.

With TAGAGATGGTCTCAAGCCCAGC, the sensor-assay potency score (higher = more potent) is -1.47. Take TTTCGGAAAGTGTTTTTCTGGG: the sensor-assay potency score (higher = more potent) was -0.966. TACTTCTGCAGGCACTGCCGCT gave a sensor-assay potency score (higher = more potent) of -1.41. The same measure, in the same setting: the value for TTGAGTCCCAAGTGTGTCGAGG was -0.705.

The next assay deals with TMCC3. The assay is described as above. To be noted: shRNA.
Take TATTTTATTCTTGCTAGTCTTT: the sensor-assay potency score (higher = more potent) was -0.521. On the same count and under the same terms, for TTGCTTGATACGTCCCGCCTGC the value was -0.167; for TTGAAAACGAACACAGGTGGAG, 0.022.

For TTAAAGTGTAACAAAACCCCTC, the sensor-assay potency score (higher = more potent) was -0.0862. On to TTTGACCTTGTGGAAGTCCAGG, for which the sensor-assay potency score (higher = more potent) is -0.907.

Turning to TTATTGAAAACGAACACAGGTG, the sensor-assay potency score (higher = more potent) was -0.162. Take TTGCACTTAATTTGAATCCAGG: the sensor-assay potency score (higher = more potent) is -0.313. TACCTTTAGAATTTTTTGCTTC: the sensor-assay potency score (higher = more potent) was -0.127. The sequence TAATGTTAAAGTCACAGTCTGA displayed a sensor-assay potency score (higher = more potent) of -0.348. Take TTGTTCACGATGGTAGCGCTGC: the sensor-assay potency score (higher = more potent) was -0.609. Same read-out and setting: for TTCTCTCTTAAACTGCACCTTC the value was 0.0499; for TTGGGTATCCTTGATCTCCCTC, 0.381.

The target of the next assay is TMCO6. The description is as above. To be noted: shRNA.
In turn, ATACACACGATCCTGGAGCTGG returned a sensor-assay potency score (higher = more potent) of -0.0753. Still for that read-out and setting: for AACATTGCACAGAACTGTGAGC the value was -0.57. As to AACACGCTCATCTCTGAGCTGC, the sensor-assay potency score (higher = more potent) was -0.789. The sequence TTCCTCAGCCTGTAGAAGCTGG returned a sensor-assay potency score (higher = more potent) of -0.621. TTTGTAGCATGTGCTGAGGGAG yielded a sensor-assay potency score (higher = more potent) of -0.612. In turn, TTGCAACATTTGTAGCATGTGC had a sensor-assay potency score (higher = more potent) of -0.588. The same measure, in the same setting: the value for TACTGGACAAACAAGCTTGATG was -0.998.
